Measured values from PubChem BioAssay (NCATS).
Records with an inconclusive call do not appear. Calls of active or inactive are those of the source. Unless noted, the call rests on the fitted dose curve; in most records, active means well fitted curve in the direction sought with a large enough effect; inconclusive means small, poorly fitted or top-dose-only effect, or another doubt; inactive means no such curve, though single readings can be large; an effect the other way counts as inactive or inconclusive.

Assays:
[1] = Cellular Toxicity (caspase-3) Hek293 (AID 664); details: HEK293 caspase-3 activation, DMSO = 0%, 100 µM tamoxifen = 100%; at 92.2 µM (top of the series);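 further: cells exposed to compound for 16 h at 37 °C before readout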
Procedure, shortened: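 Apoptosis readout: Caspase-Glo 3/7 signal in human HEK293 cells following 16-hour compound incubation. Responses scaled between DMSO baseline and 100 uM tamoxifen.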

[2] = Cellular Toxicity (caspase-3) N2a (AID 665);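 further: compound exposure lasted 16 h at 37 °C before readout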
Procedure, shortened: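 Concentration-response qHTS: compound-induced caspase-3/7 luminescence in N2a cells (16 h, 37 °C), relative to DMSO and 10 uM staurosporine controls; AC50 obtained using the standard Hill equation.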

[3] = Cellular Toxicity (caspase-3) NIH 3T3 (AID 666);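 further: caspase signal read after 16 h compound exposure; 0% = DMSO basal and 100% = 100 µM tamoxifen stimulation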
Procedure, shortened: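 Activity: caspase-3/7 induction, NIH 3T3 cells, 16 hr treatment at 37°C, luminescent Caspase-Glo detection; AC50 via Hill equation.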

[4] = Cellular Toxicity (caspase-3) Renal Proximal Tubule (AID 667);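 further: cells exposed to compound for 16 hours at 37 °C before detection; 0% = DMSO basal and 100% = 10 µM staurosporine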
Procedure, shortened: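 In qHTS format, rat primary proximal tubule cells seeded at 1000 per well are exposed to compounds for 16 hours at 37 °C. An increase in Caspase-Glo 3/7 luminescence indicates caspase activation.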

[5] = molecular target: Cytochrome P450 3A4 (Homo sapiens) (UniProt P08684); test: qHTS Assay for Inhibitors and Substrates of Cytochrome P450 3A4 (AID 884); further: on the % scale 0 is the no-effect control and ±100 the full control effect; nearly all actives have a fitted effect of over 50% in size
Sequence of Cytochrome P450 3A4 (Homo sapiens) (P08684 whole entry, looked up): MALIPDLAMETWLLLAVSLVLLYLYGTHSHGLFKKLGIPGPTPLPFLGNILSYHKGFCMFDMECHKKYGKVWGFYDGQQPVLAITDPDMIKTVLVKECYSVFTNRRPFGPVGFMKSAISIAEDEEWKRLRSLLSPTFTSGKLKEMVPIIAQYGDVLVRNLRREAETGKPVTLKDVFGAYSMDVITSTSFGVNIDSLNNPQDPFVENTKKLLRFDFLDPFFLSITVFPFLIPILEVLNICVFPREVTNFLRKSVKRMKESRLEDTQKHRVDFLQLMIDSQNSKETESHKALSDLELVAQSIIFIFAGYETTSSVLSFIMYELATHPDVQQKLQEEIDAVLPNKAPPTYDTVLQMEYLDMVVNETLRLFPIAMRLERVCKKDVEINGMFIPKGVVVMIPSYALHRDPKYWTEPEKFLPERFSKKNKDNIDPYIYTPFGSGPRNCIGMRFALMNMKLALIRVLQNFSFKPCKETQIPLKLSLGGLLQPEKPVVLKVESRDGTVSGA
Procedure, shortened: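 Luminescent readout of luciferin produced by CYP3A4 (20 nM) dealkylation of Luciferin-PPXE, 25 uM (its KM). NADPH-driven reaction ran 60 min at RT after 10 min compound preincubation; data scaled to 57 uM ketoconazole as 100% inhibition.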

[6] = MultiTox-Fluor Cytotoxicity Assay - LYMP1-001 - Dead Cells (AID 946);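 further: 0% = DMSO and 100% = tetraoctylammonium bromide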
Procedure, shortened: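 LYMP1-001 lymphoblastoid cells (2500/well) treated 16 h at 37 C. Dead-cell protease cleavage of bis-AAF-R110 read at Ex/Em 485/520. Normalized to DMSO and 15 uM tetraoctylammonium bromide; AC50 from Hill fits.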

[7] = MultiTox-Fluor Cytotoxicity Assay - LYMP1-002 - Dead Cells (AID 960);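 further: 0% = DMSO and 100% = tetraoctylammonium bromide; nearly all actives have a fitted effect of over 60% in size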
Procedure, shortened: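 Concentration-dependent increases in membrane-leaked protease activity are quantified in LYMP1-002 cells after 16 hr treatment; values are normalized against DMSO and tetraoctylammonium bromide (15 uM) controls and AC50 derived by Hill modeling.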

[8] = MultiTox-Fluor Cytotoxicity Assay - LYMP1-003 - Dead Cells (AID 961);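 further: 0% = DMSO and 100% = tetraoctylammonium bromide; nearly all actives have a fitted effect of over 70% in size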
Procedure, shortened: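 LYMP1-003 human lymphoblastoid cells (2500/well) exposed to compound 16 h at 37 C in complete medium; dead-cell protease read with bis-AAF-R110 fluorescence (Ex/Em 485/520) after 60 min at room temperature. Normalized to DMSO and 15 uM tetraoctylammonium bromide; AC50 from Hill fit.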

[9] = qHTS Assay for Identification of Small Molecule Inducers of Hypoxia Response (AID 2120; active means well fitted curve in the direction sought with a large enough effect in the signal ratio, with a control signal flat, not every such curve was filed as active; the % refers to the signal ratio; further: 0% is about no effect)
Procedure, shortened: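 HRE-bla ME-180, 2500 cells/well, 0.5% dialyzed FBS medium; cpd titration, 17 h 37 degrees C; CCF4 2.5 h RT; Ex 405, Em 460/530 ratio -> %Activity, AC50.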

[10] = molecular target: Vitamin D3 receptor (Homo sapiens) (UniProt P11473); test: qHTS assay for small molecule agonists of vitamin D receptor signaling (AID 588543; calls by dose curve;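 further: 0% = DMSO basal and 100% = reference agonist control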)
Sequence of Vitamin D3 receptor (Homo sapiens) (P11473 whole entry, looked up): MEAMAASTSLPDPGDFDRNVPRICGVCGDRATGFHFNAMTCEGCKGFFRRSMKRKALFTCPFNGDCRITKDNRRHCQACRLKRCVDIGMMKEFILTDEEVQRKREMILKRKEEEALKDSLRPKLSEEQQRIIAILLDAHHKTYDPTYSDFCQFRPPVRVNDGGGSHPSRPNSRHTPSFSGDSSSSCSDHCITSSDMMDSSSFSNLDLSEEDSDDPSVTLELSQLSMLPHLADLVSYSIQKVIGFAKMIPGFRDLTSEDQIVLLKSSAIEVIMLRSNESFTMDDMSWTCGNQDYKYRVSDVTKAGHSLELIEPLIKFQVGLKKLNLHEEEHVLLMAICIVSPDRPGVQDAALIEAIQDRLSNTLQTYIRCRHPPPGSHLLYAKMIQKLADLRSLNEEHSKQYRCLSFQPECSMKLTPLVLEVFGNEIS
Procedure, shortened: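 qHTS in agonist mode: compound titrations stimulate a VDR-driven β-lactamase reporter in HEK293T cells over 16 h at 37 °C. Response normalized to 50 nM 1α,25-dihydroxyvitamin D3 = 100%, DMSO = 0%; Hill fitting gives EC50 and maximal response.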

[11] = molecular target: Thyroid hormone receptor beta (Homo sapiens) (UniProt P10828); test: qHTS assay for small molecule agonists of thyroid hormone receptor beta signaling (AID 588545; calls by dose curve;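 further: 0% = DMSO only and 100% = 10 nM T3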)
Sequence of Thyroid hormone receptor beta (Homo sapiens) (P10828 whole entry, looked up): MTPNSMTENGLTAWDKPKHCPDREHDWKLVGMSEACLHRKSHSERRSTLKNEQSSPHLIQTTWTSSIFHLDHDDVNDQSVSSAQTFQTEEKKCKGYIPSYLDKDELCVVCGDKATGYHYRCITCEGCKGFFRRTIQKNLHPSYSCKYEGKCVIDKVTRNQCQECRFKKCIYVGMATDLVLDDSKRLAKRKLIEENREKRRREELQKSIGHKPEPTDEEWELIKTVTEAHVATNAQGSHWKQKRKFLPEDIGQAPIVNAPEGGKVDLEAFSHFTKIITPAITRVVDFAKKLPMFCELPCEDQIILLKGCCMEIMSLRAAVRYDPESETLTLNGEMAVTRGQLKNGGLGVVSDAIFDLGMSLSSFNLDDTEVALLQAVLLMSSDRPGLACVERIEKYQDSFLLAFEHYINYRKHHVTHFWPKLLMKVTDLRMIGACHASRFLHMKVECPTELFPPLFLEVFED
Procedure, shortened: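 Stimulation of a TR-driven beta-lactamase reporter was quantified in GripTite HEK 293 cells. Compound series ran for 18 hrs; curves were normalized to T3 and DMSO controls and fitted to yield EC50.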

[12] = molecular target: Voltage-gated inwardly rectifying potassium channel KCNH2 (Homo sapiens) (UniProt Q12809); test: qHTS Assay for Small Molecule Inhibitors of the Human hERG Channel Activity (AID 588834);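 further: U2OS cells transduced with hERG by BacMam; top concentration of the series differs between compounds; on the % scale 0 is the no-effect control and ±100 the full control effect; lower thallium flux fluorescence means stronger hERG block; nearly all actives have a fitted effect of over 50% in size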
Sequence of Voltage-gated inwardly rectifying potassium channel KCNH2 (Homo sapiens) (Q12809 whole entry, looked up): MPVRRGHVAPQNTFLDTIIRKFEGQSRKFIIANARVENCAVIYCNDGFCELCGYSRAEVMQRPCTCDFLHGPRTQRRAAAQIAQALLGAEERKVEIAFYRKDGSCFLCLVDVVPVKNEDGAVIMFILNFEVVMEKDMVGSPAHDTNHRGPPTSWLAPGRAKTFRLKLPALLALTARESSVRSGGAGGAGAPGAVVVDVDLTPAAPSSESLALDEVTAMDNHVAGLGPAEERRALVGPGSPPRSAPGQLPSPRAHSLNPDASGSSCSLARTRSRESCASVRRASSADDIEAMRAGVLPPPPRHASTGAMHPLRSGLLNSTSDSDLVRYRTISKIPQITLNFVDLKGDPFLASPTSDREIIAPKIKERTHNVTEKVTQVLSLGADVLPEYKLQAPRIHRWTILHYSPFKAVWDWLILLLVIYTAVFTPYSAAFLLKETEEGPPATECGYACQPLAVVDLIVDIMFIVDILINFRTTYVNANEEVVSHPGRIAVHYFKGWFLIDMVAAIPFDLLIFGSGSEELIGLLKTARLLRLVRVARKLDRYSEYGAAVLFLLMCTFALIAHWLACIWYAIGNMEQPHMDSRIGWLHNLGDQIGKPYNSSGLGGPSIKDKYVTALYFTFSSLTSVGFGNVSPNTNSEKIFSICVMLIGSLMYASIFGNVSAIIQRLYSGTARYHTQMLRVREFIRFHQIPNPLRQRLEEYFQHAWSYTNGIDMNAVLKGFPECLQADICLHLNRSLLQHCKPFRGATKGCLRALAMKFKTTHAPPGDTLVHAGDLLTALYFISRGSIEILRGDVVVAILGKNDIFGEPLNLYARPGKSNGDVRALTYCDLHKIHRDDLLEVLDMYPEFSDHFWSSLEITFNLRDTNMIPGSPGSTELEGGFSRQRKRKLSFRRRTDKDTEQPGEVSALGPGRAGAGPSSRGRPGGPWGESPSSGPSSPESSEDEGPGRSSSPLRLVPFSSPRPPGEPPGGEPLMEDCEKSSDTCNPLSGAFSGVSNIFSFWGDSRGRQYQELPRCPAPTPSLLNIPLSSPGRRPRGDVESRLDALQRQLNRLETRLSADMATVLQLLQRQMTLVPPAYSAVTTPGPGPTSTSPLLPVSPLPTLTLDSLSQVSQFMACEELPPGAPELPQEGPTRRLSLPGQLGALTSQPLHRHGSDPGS
Procedure, shortened: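 Cells were infected with hERG-BacMam virus for 4 hrs at room temperature, grown overnight, then seeded at 2000/well. After dye loading and roughly 10 min compound treatment, thallium influx was triggered and fluorescence recorded.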

[13] = molecular target: Tumor necrosis factor (Homo sapiens) (UniProt P01375); test: qHTS assay to identify small molecules that stimulate Tumor Necrosis Factor-alpha (TNF-alpha) secretion (AID 651757; active means well fitted curve in the direction sought with a large enough effect in the signal ratio; the % refers to the signal ratio; further: 0% is about no effect)
Sequence of Tumor necrosis factor (Homo sapiens) (P01375 whole entry, looked up): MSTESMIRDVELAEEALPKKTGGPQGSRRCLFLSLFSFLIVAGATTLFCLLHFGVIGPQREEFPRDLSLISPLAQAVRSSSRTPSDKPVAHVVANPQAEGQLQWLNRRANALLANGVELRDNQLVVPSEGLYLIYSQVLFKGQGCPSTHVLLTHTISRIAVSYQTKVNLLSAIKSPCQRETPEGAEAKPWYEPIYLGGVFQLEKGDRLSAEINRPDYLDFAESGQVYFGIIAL
Procedure, shortened: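 Using 3000 THP-1 cells per well, compounds and controls were applied for 17 hrs at 37 C. Detection followed with two labeled anti-TNF-alpha antibodies (cryptate donor, XL665 acceptor) for 3 hr at room temperature, measured by TR-FRET.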

[14] = qHTS assay for environmental chemicals that activate the Aryl hydrocarbon Receptor (AhR) signaling pathway (AID 651777); details: 1A2-DRE human hepatoma cells, luciferase, 24 h; activation: stronger effect = higher value; further: % of control where 0% means no effect; nearly all actives have a fitted effect of over 15% in size
Procedure, shortened: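 Human hepatoma 1A2-DRE cells stably carrying a DRE/CYP1A2 promoter–luciferase reporter, 1,200 cells/well, exposed to compound 24 hr at 37 C. Luciferase read by One-Glo luminescence after 30 min at room temperature; increased signal marks AhR activation.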

[15] = molecular target: Peroxisome proliferator-activated receptor alpha (Homo sapiens) (UniProt Q07869); test: qHTS assay for small molecule agonists of the peroxisome proliferator-activated receptor alpha (PPARalpha) signaling pathway (AID 651778); details: PathHunter PPARalpha complementation, chemiluminescence, 6 h; stronger effect = higher value; further: % of control where 0% means no effect
Sequence of Peroxisome proliferator-activated receptor alpha (Homo sapiens) (Q07869 whole entry, looked up, the tested form may be a part): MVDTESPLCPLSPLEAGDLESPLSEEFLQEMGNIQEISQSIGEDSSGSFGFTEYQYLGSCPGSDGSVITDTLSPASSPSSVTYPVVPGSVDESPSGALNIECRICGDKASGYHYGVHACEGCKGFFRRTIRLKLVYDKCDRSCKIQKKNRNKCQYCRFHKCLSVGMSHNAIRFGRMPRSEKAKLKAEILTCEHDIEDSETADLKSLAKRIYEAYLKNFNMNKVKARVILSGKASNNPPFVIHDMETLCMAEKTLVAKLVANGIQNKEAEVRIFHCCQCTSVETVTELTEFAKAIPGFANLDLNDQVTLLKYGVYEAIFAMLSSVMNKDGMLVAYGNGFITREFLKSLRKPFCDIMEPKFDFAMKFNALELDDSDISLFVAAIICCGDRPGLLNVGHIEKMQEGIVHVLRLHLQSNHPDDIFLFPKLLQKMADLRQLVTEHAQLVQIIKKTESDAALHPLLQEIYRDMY
Procedure, shortened: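 Enzyme-fragment complementation assay in which ligand-bound PPARalpha translocates and forms an active enzyme that generates chemiluminescence. Cells were plated overnight, exposed to compound for 6 hr at 37 C, and then given detection reagent for 60 min at room temperature.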

[16] = qHTS assay for small molecule agonists of the antioxidant response element (ARE) signaling pathway measured by Nrf2-dependant transcriptional activity - cell viability counter screen (AID 720653; active means well fitted curve in the direction sought with a large enough effect in the repeat runs; an effect the other way counts as inactive or inconclusive; further: on the % scale 0 is the no-effect control and ±100 the full control effect); details: ARE-bla HepG2 viability, CellTiter-Glo ATP luminescence, 16 h; stronger effect = lower value
Procedure, shortened: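 ARE-bla HepG2 cells treated with compounds for 16 h at 37C; this counter screen measures viability as intracellular ATP by CellTiter-Glo luminescence after 30 min at room temperature.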

[17] = qHTS assay for cell viability of HEK293 cells (AID 743288); details: ATP luminescence (CellTiter-Glo), 18 h, stronger effect = lower value; further: on the % scale 0 is the no-effect control and ±100 the full control effect; nearly all actives have a fitted effect of over 50% in size
Procedure, shortened: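 Quantitative high-throughput screen: compounds were pinned onto parental HEK293 cells (2,000 per well) after a minimum 5 h settling at 37 C, incubated 18 h at 37 C, and intracellular ATP measured by luciferase luminescence.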

[18] = qHTS assay for cell viability of the p53RE-bla HCT-116 cell line (AID 743292); further: on the % scale 0 is the no-effect control and ±100 the full control effect; nearly all actives have a fitted effect of over 55% in size
Procedure, shortened: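 CellSensor p53RE-bla HCT-116 cells (4,000/well) pre-incubated 5 h at 37 C, then exposed to compounds in DMSO for 16 h at 37 C. Viability read as ATP content by CellTiter-Glo luminescence after 30 min at room temperature.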

[C-]1=CC=CC1.[C-]1=CC=CC1.[Cl-].[Cl-].[Ti+4]
inactive: caspase-3 activation [1] 3.8% | outcome [2] | Potency [3] | outcome [4] | Potency [5] | outcome [6] | Potency [7] | Potency [8] | Potency [9] | outcome [10] | Potency [11] | Potency [12] | outcome [13] | activation [14] 0.145% | max response [15] 0.688% | max response [16] -7.58% | max response [17] -17.8% | Potency [18]
